Compound activity (PubChem BioAssay)
KCNQ2 pot: KCNQ2 (rat) channel potentiation; O88943; CHO-K1 KCNQ2, FluxOR thallium flux fluorescence; stronger effect = higher value; B-score at 10 µM; actives 0.54% (n = 310,000); AID 2239;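 active means fluorescence ratio B-score at least 3 SD of library B-scores, with initial fluorescence B-score within 3 of them, cut at about 5.3 in these data; same plate scores as AID 2156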;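 further: B-score of peak minus minimum over baseline fluorescence ratio after K+ and Tl+ stimulus; positive B-score means potentiation of KCNQ2 with more thallium influx and brighter signal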
KCNQ2 block: KCNQ2 (rat) channel inhibition; CHO-K1 KCNQ2, FluxOR thallium flux, 20 min; stronger effect = lower value; B-score at 10 µM; AID 2156; O88943; actives 1.1% (n = 310,000);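 active means fluorescence ratio B-score at most minus 3 library SDs, with starting brightness B-score within 2 library SDs, cut at about -5.5 in these data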
KCNQ2 block conf: confirmation of rat KCNQ2 potassium channel inhibitors; AID 493025; shares compounds with KCNQ2 block; activity change, negative = inhibition, % at 10 µM; actives 57% (n = 1,000); KCNQ2-expressing cells, thallium flux, inhibition; stronger effect = lower value;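 further: 0% = vehicle wells and values are ratio percent relative to vehicle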
KCNQ1 spec: selectivity of KCNQ2 inhibitors against human KCNQ1. actives 15% (n = 1,000). shares compounds with KCNQ2 block. KCNQ1-expressing cells, FluxOR thallium flux fluorescence; stronger effect = lower value. activity change, negative = inhibition, % at 10 µM. AID 493026;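 active means activity change at least 3 SD of negative controls below their mean in both duplicate wells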;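 further: CHO cells stably transfected with KCNQ1 and depolarized by potassium stimulus; peak minus minimum fluorescence over baseline after thallium addition; 0% = vehicle negative control and -100% = blank without thallium stimulus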
Target sequence (P51787 whole entry, looked up): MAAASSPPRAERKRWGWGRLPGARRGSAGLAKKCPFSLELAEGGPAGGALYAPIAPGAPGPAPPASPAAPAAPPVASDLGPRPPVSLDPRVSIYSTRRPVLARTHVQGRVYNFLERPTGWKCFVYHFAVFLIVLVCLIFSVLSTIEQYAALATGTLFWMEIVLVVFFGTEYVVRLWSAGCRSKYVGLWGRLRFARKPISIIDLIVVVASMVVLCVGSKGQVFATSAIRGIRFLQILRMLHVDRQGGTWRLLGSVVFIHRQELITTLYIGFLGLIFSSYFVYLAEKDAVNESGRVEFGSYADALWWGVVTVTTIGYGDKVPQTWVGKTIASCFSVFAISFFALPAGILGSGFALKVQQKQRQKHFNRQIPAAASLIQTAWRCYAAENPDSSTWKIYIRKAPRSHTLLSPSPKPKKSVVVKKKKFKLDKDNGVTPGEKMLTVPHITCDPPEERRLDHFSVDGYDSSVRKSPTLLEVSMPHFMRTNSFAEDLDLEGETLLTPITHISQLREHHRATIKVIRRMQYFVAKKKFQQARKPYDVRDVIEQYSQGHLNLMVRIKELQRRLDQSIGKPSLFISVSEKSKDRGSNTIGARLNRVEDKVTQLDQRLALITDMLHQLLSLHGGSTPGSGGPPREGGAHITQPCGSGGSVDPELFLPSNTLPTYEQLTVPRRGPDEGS
CHO Tl ctr: activity in parental CHO cells lacking KCNQ2. shares compounds with KCNQ2 block. actives 14% (n = 1,000). activity change, % at 10 µM. AID 493029. thallium flux counter-screen; stronger effect = lower value;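 further: 0% = vehicle negative controls with stimulus buffer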
KCNQ2 inh confirm: confirmation of rat KCNQ2 potassium channel inhibitors; shares compounds with KCNQ2 block; KCNQ2-expressing cells, automated patch clamp current; calls only at 10 µM; actives 49% (n = 550)
* = called active by the depositor; i = inactive; . = no result given; + = active, no number. Sampled rows, rich in hits. Any-hit rate of the full collection: about 1.6%. Unless noted, how the calls were made is not given here.

SMILES | KCNQ2 pot | KCNQ2 block | KCNQ2 block conf | KCNQ1 spec | CHO Tl ctr | others
COc1cc2c(cc1NC(=O)c1ccc(C(C)(C)C)cc1)CCCC2 | -7.22 | -7.22* | i | i | i
C=CCNC(=O)/C(C#N)=C/c1ccccc1Cl | -6.73 | -6.73* | i | i | i
CCc1ccc(NC(=O)COc2ccc(F)cc2C(=O)c2cnn(-c3ccccc3)c2)cc1 | . | i | . | . | .
COc1ccc(/C=C2\C(=O)ON=C2c2ccccc2)cc1 | . | i | . | . | .
C/C=C/c1ccc(OCCN2CCc3ccccc3C2)c(OC)c1 | . | i | . | . | .
Cc1c(NC(=O)c2ccc(NC(=O)C3CC3)cc2)cccc1C(=O)O | 0.63 | i | . | . | .
COc1ccc(-c2n[nH]c(C)c2-c2cnn(-c3ccccc3)c2)c(O)c1 | -8.03 | -8.03* | i | i | i
CCOC(=O)c1c(CN2CCOCC2)n(-c2ccccc2)c2cc(Br)c(OC)cc12 | . | i | . | . | .
Cc1[nH]c2ccccc2c1C(=O)C(=O)N1CCN(c2cccc(Cl)c2)CC1 | 0.1 | i | . | . | .
O=C(Nc1ccccc1OC(F)F)c1cccc(S(=O)(=O)N2CCCC2)c1 | . | i | . | . | .
O=C(CCc1ccc(Oc2cc([N+](=O)[O-])cc([N+](=O)[O-])c2)cc1)N1CCCCCC1 | . | i | . | . | .
Cc1cccc2nc(COc3ccc(Cl)c4cccnc34)cn12 | -9.13 | -9.13* | -29.0%* | i | i | KCNQ2 inh confirm=+
C=CCn1cnc2c(oc3ccccc32)c1=O | . | i | . | . | .
CNc1ccccc(-c2ccc3cc4c(cc3n2)OCO4)c1=O | . | i | . | . | .
CN(C)S(=O)(=O)c1ccc(NC(=O)CN2CCC(Cc3ccccc3)CC2)cc1 | 4.32 | i | . | . | .
CC(C)(C)OC(=O)NCCc1nnc(SCc2ccccc2Cl)o1 | . | i | . | . | .
O=[N+]([O-])c1ccc(CN2CCN(c3ccc([N+](=O)[O-])cc3)CC2)cc1 | . | i | . | . | .
O=C(NCCC1=CCCCC1)Nc1ccc2nsnc2c1 | 2.47 | i | . | . | .
COc1ccccc1N1CCN(/N=C/c2cccc(Cl)c2)CC1 | -7.03 | -7.03* | -29.5%* | i | i | KCNQ2 inh confirm=+
CCOc1ccc(N=C2NC(=O)SC2CC(=O)OC)cc1 (stereo not given) | . | i | . | . | .
CCCCC(CC)C(=O)Nc1cc(C(=O)NCCC)ccc1N1CCC2(CC1)CC(c1cccc(Br)c1)=NO2 (stereo not given) | . | i | . | . | .
CCn1c(SC(C)C(=O)N2CCOCC2)nc2sc(C)c(C)c2c1=O (stereo not given) | 1.08 | i | . | . | .
CN(Cc1ccccc1)C(=O)C1CCN(S(=O)(=O)c2ccc(-n3cnnn3)cc2)CC1 | 0.88 | i | . | . | .
O=C(c1ccco1)N(CCC(c1ccccc1)c1ccco1)Cc1ccc(F)cc1 (stereo not given) | -7.85 | -7.85* | -45.5%* | -46.0%* | -42.5%* | KCNQ2 inh confirm=+
COc1cccc(-c2cc3nc(-c4ccccc4)cc(N4CCC5(CC4)OCCO5)n3n2)c1 | -8.41 | -8.41* | -31.5%* | i | i | KCNQ2 inh confirm=i
SMILES | KCNQ2 pot | KCNQ2 block | KCNQ2 block conf | KCNQ1 spec | CHO Tl ctr | others
COc1ccccc1N1CCN(/N=C/c2cc(Br)ccc2F)CC1 | -10.5 | -10.5* | -17.5%* | i | i | KCNQ2 inh confirm=i
CCOC(=O)c1c(-c2cccs2)csc1NC(=O)CN(CC)CC | -9.86 | -9.86* | i | i | i
CCc1c(C)nc2cc(-c3cc(OC)cc(OC)c3)nn2c1N1CCCC1 | 0.09 | i | . | . | .
COc1cc(C(=O)Nc2cccc(C)c2C)c(Br)c(OC)c1OC | -7.98 | -7.98* | -24.5%* | i | i | KCNQ2 inh confirm=+
O=C(COc1cccc2ccccc12)Nc1cc(Cl)ccc1C(=O)O | 4.64 | i | . | . | .
CCN(CC)CC(O)COC(c1ccccc1)c1ccccc1 (stereo not given) | 0.53 | i | . | . | .
O=C(Cc1c[nH]c2ccccc12)NC1(C(=O)NC2CCCC2)CCCCC1 | 0.34 | i | . | . | .
CN(Cc1cccc(C(F)(F)F)c1)C(=O)C1CCC(=O)N(CC2CCCCC2)C1 (stereo not given) | . | i | . | . | .
C/C(=N\NC(=O)c1c[nH]c2ccccc12)c1ccccn1 | . | i | . | . | .
Cc1ccc(NC(=O)CN(c2ccccc2)S(=O)(=O)N(C)C)cc1C | . | i | . | . | .
O=C(CSC1=NCCS1)NC(c1ccccc1)c1ccccc1 | -8.25 | -8.25* | -42.0%* | -34.5%* | -32.0%* | KCNQ2 inh confirm=+
C=CCN=C1NN=C(c2ccc3c(c2)OCCO3)CS1 | . | i | . | . | .
O=S(=O)(c1ccc(Cl)cc1)N1CCN(S(=O)(=O)N2CCCCCC2)CC1 | . | i | . | . | .
Cc1sc(NC(=O)c2ccco2)c(C(c2cccnc2)N2CCN(c3ccc(F)cc3)CC2)c1C (stereo not given) | -10.3 | -10.3* | -29.0%* | i | i | KCNQ2 inh confirm=i
